Only some compounds are listed: those with a hit (about 19% of all), similar ones and a draw of the others.
ELG1 DNA repair: inhibitors of ELG1-dependent DNA repair in HEK293T cells; Potency, µM (titrated, usually from 46.1 µM), inactives show top-dose activity change, negative = inhibition, most hits filed as inhibitors; 330,000 compounds, 2.3% hits; HEK293T ELG1-luciferase reporter, luminescence, 16 h; DNA damage induced by 5-fluorouridine; also: potency is read from the fitted curve at half-maximal effect; nearly all actives have a fitted effect of over 55% in size
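HEK293T cells expressing luciferase-tagged ELG1 (2,000/well) received 5-Fluorouridine plus compound or DMSO for 16 hr at 37 °C. Luciferase was read by ONE-Glo luminescence after 30 min at room temperature.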
HT1080 IDH1KD tx: HT-1080 IDH1 knockdown cell toxicity (counter line) | HT-1080 IDH1 knockdown viability, ATP luminescence, 48 h | 360,000 compounds, 2% hits | AID 686971 | Potency, µM (series often up to 46.1 µM), without a hit: at the top dose activity, negative = toxicity, actives largely listed as cytotoxic;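 also: potency is read from the fitted curve at half-maximal effect; 0% = DMSO wells and -100% = cell-free medium wells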
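Knockdown cells (IDH1KD HT-1080) received compounds 2 h after plating at 750 cells/well and were kept 48 h at 37 °C in 5% FBS RPMI. A CellTiter-Glo luminescence read gave % activity for curve fitting.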
TDP1 cell CPT: growth inhibition of DT40 Tdp1-/-;hTDP1 cells with camptothecin (screen for TDP1 inhibitors). Potency, µM (highest dose often 46.2 µM), for the others: top-dose activity change, negative = growth inhibition, actives largely listed as inhibitors. 420,000 compounds, 12% hits. chicken DT40 Tdp1-/-;hTDP1 cells + 20 nM CPT, ATP luminescence, 48 h. AID 686979; also: potency is read from the fitted curve at half-maximal effect; nearly all actives have a fitted effect of over 55% in size
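Chicken DT40 Tdp1-/- cells complemented with human TDP1, 400 cells/well, exposed to compounds plus 20 nM camptothecin for at least 48 h at 37 C; viability read as ATP content by CellTiter-Glo luminescence.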
IL1B secr inh: blocks inflammasome-driven IL-1 beta release; THP-1 LPS/ATP IL-1B secretion, AlphaLISA, 16 h; stronger effect = lower value; activity change, % at 57.5 µM; 360,000 compounds, 4.7% hits; AID 743279; in the data active = activity change below about -50%; inconclusive = mostly about -30% to -49%
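THP-1 cells pretreated 1 hr with compounds (up to 57.5 uM final), then stimulated with LPS (250 ng/mL final) plus ATP (1.25 mM final); secreted IL-1B measured by AlphaLISA after 16 hr, decreased signal indicating inhibition.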
HT1080NT lethal: kills 2HG-producing HT-1080-NT fibrosarcoma cells; Potency, µM (titrated, usually from 46.1 µM), inactives show at the top dose activity, negative = less viability, usual class: cytotoxic; 360,000 compounds, 1.6% hits; HT-1080-NT fibrosarcoma viability, CellTiter-Glo ATP luminescence, 48 h; AID 686970;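 also: NT is the 2HG producing partner of a matched IDH1 knockdown line; potency is read from the fitted curve at half-maximal effect; 0% = DMSO-treated cells and -100% = media-only wells without cells; nearly all actives have a fitted effect of over 55% in size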
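HT-1080-NT fibrosarcoma cells (2HG-overproducing), 750 cells/well in RPMI with 5% FBS, dosed after 2 h and incubated 48 h at 37C. CellTiter-Glo luminescence normalized to DMSO and no-cell wells; concentration-response curves fitted and classed.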
TDP1 cell noCPT: qHTS for Inhibitors of human tyrosyl-DNA phosphodiesterase 1 (TDP1): qHTS in cells in absence of CPT; DT40 Tdp1-/- hTDP1 cells, no CPT, ATP luminescence, 48 h; Potency, µM (titrated, usually from 46.2 µM), for the others: at the highest dose activity change, negative = growth inhibition, most hits filed as inhibitors; 420,000 compounds, 15% hits; AID 686978, 2013; also: potency is read from the fitted curve at half-maximal effect; nearly all actives have a fitted effect of over 55% in size
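Chicken DT40 Tdp1-/- cells stably complemented with human TDP1 were seeded at 400 cells/well with DMSO in place of 20 nM camptothecin. After compound pinning, cells grew at least 48 hr at 37 °C; viability read by CellTiter-Glo luminescence.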
Starred values were filed as active, the others as inactive; [ ] = dose if it differs, or a comment. Unless noted, calls follow the shape of the dose curve; as a rule, active = well fitted curve in the direction sought with a large enough effect; inconclusive = small, poorly fitted or top-dose-only effect, or another doubt; inactive = no such curve, though single readings can be large; an effect the other way counts as inactive or inconclusive. Unless noted, % is scaled to controls: 0 for no effect and ±100 for the full control effect.

For C[C@@H]1CN(Cc2ccc3c(c2)CN(C(=O)CN2CCOc4ccccc4C2)CCO3)C[C@H](C)O1 the results were TDP1 cell CPT -3.9%[9.04 µM] and TDP1 cell noCPT -22.8%.
`Cc1c(C(=O)N2CCCC2)sc(NC(=O)c2cccc(Cl)c2)c1C#N` gave ELG1 DNA repair inconclusive, HT1080 IDH1KD tx -3.0%, TDP1 cell CPT inconclusive, IL1B secr inh -0.7, HT1080NT lethal -26.0% and TDP1 cell noCPT 25.9µM*.
O=C(NCCc1ccccc1)C(=O)NCC1OCCN1S(=O)(=O)c1ccc(Br)cc1 (stereo not given) was read as ELG1 DNA repair -4.0%, HT1080 IDH1KD tx -3.6%, TDP1 cell CPT inconclusive, IL1B secr inh 5.9, HT1080NT lethal -12.1% and TDP1 cell noCPT 16.4µM*.
Screening COC(=O)c1ccccc1NC(=O)c1ccc2c(c1)CCN2S(=O)(=O)c1ccc(C)cc1 returned TDP1 cell CPT -28.0% and TDP1 cell noCPT inconclusive.
Cc1cc(C)nc(Sc2ccc(/C=C(\C#N)C(N)=O)o2)n1 was read as ELG1 DNA repair -20.4%, HT1080 IDH1KD tx -8.0%, TDP1 cell CPT 0.4%, IL1B secr inh 2.9, HT1080NT lethal 1.1% and TDP1 cell noCPT 7.1%.
For CC(=O)OCCNc1cc(SC(C)C)c2nonc2c1[N+](=O)[O-] the results were ELG1 DNA repair -3.9%, HT1080 IDH1KD tx -5.1%, TDP1 cell CPT -1.4%, IL1B secr inh -22.4, HT1080NT lethal -17.5% and TDP1 cell noCPT inconclusive.
For CCOc1ccc(S(=O)(=O)Nc2ccccc2C(=O)Nc2ccccc2N2CCOCC2)cc1 the results were ELG1 DNA repair 19.0%, HT1080 IDH1KD tx -1.5%, TDP1 cell CPT inconclusive, IL1B secr inh 3.5, HT1080NT lethal -1.2% and TDP1 cell noCPT inconclusive.
For COc1cc2c(cc1OC)CN(C1CCCN(Cc3cccc(C(C)=O)c3)C1)CC2 (stereo not given) the results were HT1080 IDH1KD tx 4.7%, TDP1 cell CPT -27.1%, IL1B secr inh 12.8, HT1080NT lethal -7.3% and TDP1 cell noCPT -3.4%.
Cc1ccc(S(=O)(=O)N2[C@@H](c3ccccc3)C(C(=O)O)=CC[C@H]2c2cccc(Cl)c2)cc1 was read as ELG1 DNA repair 8.3%, HT1080 IDH1KD tx -5.2%, TDP1 cell CPT -3.6%, IL1B secr inh 14.2, HT1080NT lethal -9.2% and TDP1 cell noCPT 0.3%.
For CCOC(=O)c1c(C(=O)OCC)c(C)n(CCc2ccc(OC)c(OC)c2)c1C the results were ELG1 DNA repair 14.6µM*, HT1080 IDH1KD tx 4.6%, TDP1 cell CPT 23.1µM*, IL1B secr inh 0.5, HT1080NT lethal 8.0% and TDP1 cell noCPT inconclusive.
C#CCNC(=O)C[C@@H]1C[C@@]2(C(=O)OC)CCCCC=C2N(Cc2ccc(Cl)cc2Cl)C1=O was read as HT1080 IDH1KD tx -25.6%, TDP1 cell CPT inconclusive, IL1B secr inh -19.3, HT1080NT lethal -17.8% and TDP1 cell noCPT 18.4µM*.
Screening CCc1sc(Nc2cccc(C)c2C)nc1-c1cc2cccc(OC)c2oc1=O returned TDP1 cell CPT inconclusive and TDP1 cell noCPT 20.6µM*.
COc1ccc(N(CC(=O)Nc2ccccc2F)S(=O)(=O)c2ccc(C)c([N+](=O)[O-])c2)cc1 was read as ELG1 DNA repair -14.0%, HT1080 IDH1KD tx -9.6%, TDP1 cell CPT inconclusive, IL1B secr inh -8.9, HT1080NT lethal -14.7% and TDP1 cell noCPT 23.1µM*.
Screening COc1ccc(/C=C2\SC(=S)NC2=O)cc1OS(=O)(=O)c1ccc(NC(C)=O)cc1 returned ELG1 DNA repair -18.7%, HT1080 IDH1KD tx 16.4µM*, TDP1 cell CPT inconclusive, IL1B secr inh 14.0, HT1080NT lethal 20.6µM* and TDP1 cell noCPT inconclusive.
Screening Cc1onc(-c2ccccc2)c1C(=O)NCc1ccccc1F returned ELG1 DNA repair -2.2%, HT1080 IDH1KD tx -3.7%, TDP1 cell CPT 1.6%, IL1B secr inh -12.5, HT1080NT lethal -1.0% and TDP1 cell noCPT -22.2%.
`Cn1cc(C(=O)N/N=C/c2ccc3c(c2)OCO3)c2ccccc21` gave ELG1 DNA repair 6.8%, HT1080 IDH1KD tx 11.6µM*, TDP1 cell CPT 7.31µM*, IL1B secr inh -15.5, HT1080NT lethal 20.6µM* and TDP1 cell noCPT 5.17µM*.
COc1cc(C2c3c(oc4ccc(F)cc4c3=O)C(=O)N2Cc2ccc3c(c2)OCO3)ccc1O (stereo not given) was read as TDP1 cell CPT 2.2% and TDP1 cell noCPT -5.1%.
Screening CCOc1ccc(C=Nc2ccc(/C=C/c3ccnc4ccccc34)cc2)cc1OCC returned TDP1 cell CPT 15.8µM* and TDP1 cell noCPT 10µM*.
For Clc1ccc(C(c2nnnn2C2CCCC2)N2CCN(c3nc4ccccc4s3)CC2)cc1 (stereo not given) the results were HT1080 IDH1KD tx 3.4%, TDP1 cell CPT -6.5%, IL1B secr inh -5.4, HT1080NT lethal 10.8% and TDP1 cell noCPT -21.1%.
`COc1ccccc1CCC(=O)Nc1ccc(S(=O)(=O)Nc2ncccn2)cc1` gave HT1080 IDH1KD tx -0.2%, TDP1 cell CPT inconclusive, IL1B secr inh 38.1, HT1080NT lethal -0.5% and TDP1 cell noCPT inconclusive.
CN(C)c1ccccc1C(=O)N1CCCC(C(=O)c2ccc3ccccc3c2)C1 (stereo not given) was read as ELG1 DNA repair inconclusive, HT1080 IDH1KD tx -28.3%, TDP1 cell CPT inconclusive, IL1B secr inh -7.6, HT1080NT lethal -22.9% and TDP1 cell noCPT 23.1µM*.
For CCOc1ccccc1NC(=O)CC(c1ccc(F)cc1)N1Cc2ccccc2C1=O (stereo not given) the results were TDP1 cell CPT 16.4µM* and TDP1 cell noCPT 16.4µM*.
`Cc1cccc(NC(=S)NC2CCCCCC2)c1C` gave ELG1 DNA repair -0.1%, HT1080 IDH1KD tx -5.2%, TDP1 cell CPT 20.6µM*, IL1B secr inh 32.1, HT1080NT lethal -1.0% and TDP1 cell noCPT 10.3µM*.
For c1ccc(COc2ccccc2CNc2nn[nH]n2)cc1 the results were ELG1 DNA repair 2.4%, HT1080 IDH1KD tx 6.9%, TDP1 cell CPT -27.8%, IL1B secr inh 13.6, HT1080NT lethal 14.1% and TDP1 cell noCPT -22.3%.
CCOC(=O)c1nnn2c1nc(Nc1cccc(C(F)(F)F)c1)c1ccccc12 was read as ELG1 DNA repair -0.9%, HT1080 IDH1KD tx 19.3%, TDP1 cell CPT 10.3µM*, HT1080NT lethal 25.5% and TDP1 cell noCPT 5.8µM*.
